Measured values reported in PubChem BioAssay (NCATS).
Records with an inconclusive call do not appear. Calls of active or inactive are those of the source. Unless noted, calls come from the whole dose curve; as a rule, active = well fitted curve in the direction sought with a large enough effect; inconclusive = small, poorly fitted or top-dose-only effect, or another doubt; inactive = no such curve, though single readings can be large; an effect the other way counts as inactive or inconclusive.

Tests used:
[1] = qHTS profiling for inhibitors of Plasmodium falciparum (HB3) proliferation (AID 743324); settings: Plasmodium falciparum HB3 blood-stage proliferation; at 28.7 µM (top of the series) unless noted;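 note: 100% = DMSO vehicle wells and 0% = artemisinin-treated control wells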
Summary of the method: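 P. falciparum HB3 grown in erythrocytes (0.3% parasitemia, 2.5% hematocrit final) with compound for 72 h at 37 C, 5% CO2. Parasite DNA detected by SYBR Green after saponin/triton lysis overnight; normalized to 0.29 uM artemisinin and DMSO.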

[2] = qHTS profiling of the MIPE4 collection as inhibitors of Plasmodium falciparum (3D7) proliferation (AID 743344; call rule not given here;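 note: scaled between DMSO vehicle wells and 0.29 µM artemisinin as full inhibition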); settings: P. falciparum 3D7 in erythrocytes, SYBR Green DNA fluorescence, 72 h; at 28.5 µM (top of the series) unless noted
Summary of the method: (§1)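 Erythrocytes infected with P. falciparum (0.3% parasitemia, 2.5% hematocrit) incubated with compounds 72 h at 37 C, 5% CO2. Lysis with saponin/Triton buffer containing SYBR Green I, overnight at room temperature in the dark; DNA fluorescence (485/535 nm) normalised to 0.29 uM artemisinin and DMSO.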

[3] = qHTS profiling of the MIPE4 collection as inhibitors of Plasmodium falciparum (DD2) proliferation (AID 743345; call rule not given here); settings: P. falciparum Dd2 in erythrocytes, SYBR Green DNA, 72 h; at 28.5 µM (top of the series) unless noted
Summary of the method: as §1

[4] = qHTS profiling of the MIPE4 collection as inhibitors of Plasmodium falciparum (DD2) proliferation (Rep 2) (AID 743346; call rule not given here); settings: P. falciparum Dd2 in erythrocytes, SYBR Green DNA, 72 h; at 28.5 µM (top of the series) unless noted
Summary of the method: as §1

[5] = qHTS profiling of the MIPE4 collection as inhibitors of Plasmodium falciparum (HB3) proliferation (AID 743347; call rule not given here;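 note: plate controls were DMSO vehicle wells for no effect and artemisinin wells for full effect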); settings: P. falciparum HB3 in erythrocytes, SYBR Green DNA, 72 h; at 28.5 µM (top of the series) unless noted
Summary of the method: as §1

[6] = High-throughput drug toxicity screening in the BPDCN cell line Gen2.2 (AID 1224824; call rule not given here;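 note: cells exposed to compounds for 48 h before reading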); settings: Gen2.2 BPDCN cells; at 45.8 µM (top of the series) unless noted
Summary of the method: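 Readout is ATP luminescence from Gen2.2 cells after two days of drug exposure in serum-containing medium at 37 °C. Values express percent activity, with vehicle defining full signal and 9.2 uM bortezomib defining zero.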

[7] = High-throughput drug toxicity screening in the BPDCN cell line Cal-1 (AID 1224825; call rule not given here); settings: Cal-1 BPDCN cell viability, qHTS; at 45.8 µM (top of the series) unless noted
Summary of the method: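 Exponentially growing Cal-1 cells, 500 per well in phenol red-free RPMI with 10% FBS, were exposed to compounds for 48 h at 37 °C, 5% CO2. Viability was read by CellTiter-Glo luminescence and normalised to DMSO (100%) and 9.2 uM bortezomib (0%).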

[8] = qHTS assay for measurement of the activity of small molecule inhibitors on Zika virus induced Caspase-3 activity in human iPSC derived neural progenitor cells (hNPCs) (AID 1224857); note: % of control where 0% means no effect; nearly all actives have a fitted effect of over 65% in size
Summary of the method: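 In medium with heparin 2 ug/ml and cyclopamine 2 uM, hNPCs (350 cells/well) received compound for one hour and then Zika virus at 2 FFU/cell; caspase activity was measured by Caspase-Glo 3/7 luminescence 6 h post-infection.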

[9] = qHTS assay for measurement of the activity of small molecule inhibitors on Zika virus induced Caspase-3 activity in human astrocytoma cells (AID 1224859);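 note: plate controls were ZIKV-infected untreated cells for no effect and uninfected cells for full effect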
Summary of the method: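 A cell-based luminescent caspase-3/7 assay used SNB-19 cells infected with ZIKV (2 FFU/cell) for 6 h following 1 h compound pretreatment.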

[10] = qHTS Screen of the MIPE 4.0 Collection Against Ewings Sarcoma (RDES) (AID 1259252); note: nearly all actives have a fitted effect of over 35% in size; note: potency is the fitted concentration of half-maximal effect
Summary of the method: (§2)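 Measured: ATP luminescence (CellTiter-Glo) 10 min after reagent addition, following 48 h drug treatment. Relative luciferase units converted to percent activity, with no-cell wells as full and DMSO wells as zero inhibition.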

[11] = qHTS Screen of the MIPE 4.0 Collection Against Ewings Sarcoma (EW8) (AID 1259255); note: nearly all actives have a fitted effect of over 35% in size; note: potency is the fitted concentration of half-maximal effect;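 for viability: 100% = DMSO-treated cells and 0% = medium-only wells without cells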
Summary of the method: as §2

[12] = qHTS Screen of the MIPE 4.0 Collection Against Ewings Sarcoma (TC32) (AID 1259256); note: nearly all actives have a fitted effect of over 45% in size; note: potency is the fitted concentration of half-maximal effect
Summary of the method: as §2

[13] = Identifying Small Molecule Inhibitors of Pancreatic Cancer Stem Cells (A2780, Spheroid) (AID 1259357); settings: Potency: A2780 spheroid viability;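 note: spheroids pre-formed over 14 days in stem cell medium on hydrogel; compound exposure lasted 48 h before the ATP luminescence read; 100% = DMSO treated cells and 0% = wells without cells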
Summary of the method: (§3)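 Spheroids grown 14 days in stem cell media on nonadherent hydrogel before screening; cells attached 4 h, then compound exposure 48 h at 37C, 5% CO2. CellTiter-Glo luminescence normalized to DMSO (no inhibition) and no-cell wells (full inhibition).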

[14] = Identifying Small Molecule Inhibitors of Pancreatic Cancer Stem Cells (SN12C, Adherent) (AID 1259358);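 note: cell survival measured after 48 h of compound exposure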
Summary of the method: (§4)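 After a 4 h attachment period, compounds were pinned into wells and cultures held 48 h under standard incubator conditions. Viability was then measured as CellTiter-Glo luminescence following 10 min at room temperature.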

[15] = Identifying Small Molecule Inhibitors of Pancreatic Cancer Stem Cells (SN12C, Spheroid) (AID 1259360); settings: Potency: SN12C spheroid viability;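 note: 100% = DMSO-treated cells and 0% = wells without cells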
Summary of the method: as §3

[16] = Identifying Small Molecule Inhibitors of Pancreatic Cancer Stem Cells (A278, Adherent) (AID 1259361);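 note: 100% = DMSO-treated cells and 0% = cell-free media-only wells; nearly all actives have a fitted effect of over 35% in size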
Summary of the method: as §4

[17] = qHTS Screen of the MIPE 4.0 Collection Against Ewings Sarcoma (TC71) (AID 1259253); note: nearly all actives have a fitted effect of over 40% in size; note: potency is the fitted concentration of half-maximal effect
Summary of the method: as §2

[18] = qHTS assay to identify small molecule inhibitors of chordoma cells - UCH-1 (AID 1259355); note: % is set by controls: 0 for no effect and ±100 for the full control effect; nearly all actives have a fitted effect of over 55% in size
Summary of the method: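 Luminescent ATP read-out (CellTiter-Glo, 30min at room temperature) measured viability of UCH-1 cells exposed for 48hr to test drugs at 15 concentrations, co-dosed with a five-agent combination of auranofin, camptothecin, doxorubicin, rubitecan and topotecan.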

[19] = qHTS assay to identify small molecule inhibitors of chordoma cells - UCH-2 (AID 1259356); note: % is set by controls: 0 for no effect and ±100 for the full control effect

In the case of CN1C(=O)C(Cc2c[nH]c3ccccc23)NC1=S (stereo not drawn), the remaining proliferation (% of control), lower = more inhibition [1] is reported as 73.5%, the parasite growth, % of DMSO control [2] is reported as 338% and the parasite growth remaining, % of DMSO control (lower = more inhibition) [3] is reported as 99%. For the same molecule, the parasite growth, % of control (lower = inhibition) [4] was 123%, the growth, % of control [5] was 245% and the cell viability, % of control (lower = more cytotoxic) [6] was 70.1%. The viability (% of control) [7] was 106%, the Potency [8] was “inactive” and the Potency [9] was “inactive”. For the same molecule, the Potency [10] was “inactive”, the Potency [11] was “inactive” and the Potency [12] was “inactive”. For the same molecule, the Potency [13] was “inactive”, the Potency [14] was “inactive” and the Potency [15] was “inactive”. For the same molecule, the IC50 (viability decrease) [16] was “inactive”.

In the case of CCOC(=O)[C@@H](N)CCC(=O)N[C@@H](CSCc1ccccc1)C(=O)N[C@@H](C(=O)OCC)c1ccccc1, the remaining proliferation (% of control), lower = more inhibition [1] is reported as 64.9%, the parasite growth, % of DMSO control [2] is reported as 89.7% and the parasite growth remaining, % of DMSO control (lower = more inhibition) [3] is reported as 86.5%. It also gave a parasite growth, % of control (lower = inhibition) [4] of 163%, a growth, % of control [5] of 101% and a cell viability, % of control (lower = more cytotoxic) [6] of 39.6%. For the same molecule, the viability (% of control) [7] was 90.7%, the Potency [8] was “inactive” and the Potency [9] was “inactive”. The Potency [10] was “inactive”, the Potency [17] was “inactive” and the Potency [14] was “inactive”. For the same molecule, the Potency [15] was “inactive”.

c1cc(OCCN2CCCCC2)cc(-c2n[nH]c3ccc(-c4ncn[nH]4)cc23)c1 showed a parasite growth, % of DMSO control [2] of 8.07%, a parasite growth remaining, % of DMSO control (lower = more inhibition) [3] of 9.76% and a parasite growth, % of control (lower = inhibition) [4] of 9.96%. For the same molecule, the growth, % of control [5] was 3.58%, the cell viability, % of control (lower = more cytotoxic) [6] was 107% and the viability (% of control) [7] was 20.5%. For the same molecule, the Potency [8] was “inactive”, the Potency [9] was “inactive” and the Potency [10] was 10.5 µM (active). The Potency [17] was 23.5 µM (active).

With O=C1C(CCC(O)c2ccc(F)cc2)C(c2ccc(O)cc2)N1c1ccc(F)cc1 (stereo not drawn) the remaining proliferation (% of control), lower = more inhibition [1] was 64.8%, the parasite growth, % of DMSO control [2] was 33.5% and the parasite growth remaining, % of DMSO control (lower = more inhibition) [3] was 77%. For the same molecule, the parasite growth, % of control (lower = inhibition) [4] was 36.6%, the growth, % of control [5] was 33.2% and the cell viability, % of control (lower = more cytotoxic) [6] was 88.9%. The viability (% of control) [7] was 93.3%, the Potency [8] was “inactive” and the Potency [9] was “inactive”. The Potency [10] was “inactive”, the Potency [11] was “inactive” and the Potency [12] was “inactive”. For the same molecule, the Potency [13] was “inactive”, the Potency [14] was “inactive” and the Potency [15] was “inactive”.

Work on CC(=O)N1CCN(c2ccc(OCc3nn(C)c(C)c3-c3cccc4c(CCCOc5cc(C)c(Cl)c(C)c5)c(C(=O)O)n(Cc5cccnc5)c34)cc2)CC1 yielded a parasite growth, % of DMSO control [2] of 5.72%, a parasite growth remaining, % of DMSO control (lower = more inhibition) [3] of 15.1% and a growth, % of control [5] of 6.27%. The cell viability, % of control (lower = more cytotoxic) [6] was 7.74%, the viability (% of control) [7] was 2.47% and the Potency [8] was “inactive”. For the same molecule, the Potency [9] was “inactive”, the Potency [10] was 20.9 µM (active) and the Potency [17] was 20.9 µM (active). For the same molecule, the Potency [12] was 20.9 µM (active).

O=C(O)c1nc(=O)[nH]c(=O)[nH]1 gave a parasite growth, % of DMSO control [2] of 88.8% [at 9.64 µM], a parasite growth remaining, % of DMSO control (lower = more inhibition) [3] of 106% [at 9.64 µM] and a growth, % of control [5] of 89.9% [at 9.64 µM]. The cell viability, % of control (lower = more cytotoxic) [6] was 161% [at 23.2 µM], the viability (% of control) [7] was 99.2% [at 23.2 µM] and the Potency [8] was “inactive”. For the same molecule, the Potency [9] was “inactive”, the Potency [10] was “inactive” and the Potency [11] was “inactive”. The Potency [12] was “inactive”, the outcome [18] was “inactive” and the outcome [19] was “inactive”.

Work on COc1cc([C@@H]2c3cc4c(cc3[C@@H](O[C@@H]3O[C@@H]5CO[C@@H](C)O[C@@H]5[C@H](O)[C@@H]3O)[C@H]3COC(=O)[C@H]23)OCO4)cc(OC)c1O yielded a remaining proliferation (% of control), lower = more inhibition [1] of 11.4% [at 9.63 µM], a parasite growth, % of DMSO control [2] of 10.3% and a parasite growth remaining, % of DMSO control (lower = more inhibition) [3] of 11%. It also gave a parasite growth, % of control (lower = inhibition) [4] of 140%, a growth, % of control [5] of 4.48% and a cell viability, % of control (lower = more cytotoxic) [6] of 57.1%. The viability (% of control) [7] was 8.03%, the Potency [8] was “inactive” and the Potency [9] was “inactive”. The Potency [10] was 1.05 µM (active), the Potency [11] was 0.148 µM (active) and the Potency [12] was “inactive”.
